SMN2 splice enh = SMN2 splice variant enhancement | HEK293 SMN2-luciferase splicing reporter, luminescence, 30-36 h | Potency, µM (highest dose often 46.1 µM), inactives show at the highest dose activity change, positive = activation, most hits filed as activators | hit rate 2.8% among 210,000; note: % of control where 0% means no effect; nearly all actives have a fitted effect of over 55% in size
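qHTS luciferase splicing reporter: luminescence rises when SMN2 exon 7 is included in transfected HEK293 cells. Compound exposure lasted 30-36 h at 37C, with 4.5 mM final sodium butyrate as control, followed by a ONE-Glo read.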
ELG1 genotox = induces genotoxicity in HEK293T cells with luciferase-tagged ELG1. HEK293T ELG1-luciferase reporter, luminescence, 16 h. Potency, µM (titrated, usually from 46 µM), for inactives: at the highest dose activity change, positive = activation, usual class: activators. hit rate 1.3% among 330,000. AID 504466; note: % of control where 0% means no effect; nearly all actives have a fitted effect of over 60% in size
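Step 1: seed 2,000 HEK293T ELG1-luciferase cells per well. Step 2: add compound or DMSO, incubate 16 hr at 37 °C. Step 3: ONE-Glo, 30 min at room temperature, read luminescence.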
Rab9 promoter act = Rab9 promoter activation; hit rate 2.8% among 320,000; Potency, µM (doses to about 9.22 µM), inactives show top-dose activation, negative = inhibition, actives largely listed as activators; Huh7 Rab9 promoter-luciferase reporter, luminescence, 24 h; AID 485297; note: % of control where 0% means no effect; nearly all actives have a fitted effect of over 60% in size
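Huh7 cells stably carrying Rab9 promoter–luciferase reporter, plated 1500 cells/well, compound added after 2 h and incubated 24 h at 37 °C; luciferase luminescence then read after 10 min with detection reagent.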
FLuc counter = inhibits or activates purified firefly luciferase, miR-21 counter-screen | purified FLuc, Km substrates, luminescence inhibition | Potency, µM (highest dose often 57.5 µM), inactives show at the top dose activity change, negative = inhibition, most hits filed as inhibitors | hit rate 6.9% among 360,000 | P08659;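 note: plate controls were vehicle for no effect and reference inhibitor for full effect; nearly all actives have a fitted effect of over 55% in size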
Target sequence (P08659 whole entry, looked up): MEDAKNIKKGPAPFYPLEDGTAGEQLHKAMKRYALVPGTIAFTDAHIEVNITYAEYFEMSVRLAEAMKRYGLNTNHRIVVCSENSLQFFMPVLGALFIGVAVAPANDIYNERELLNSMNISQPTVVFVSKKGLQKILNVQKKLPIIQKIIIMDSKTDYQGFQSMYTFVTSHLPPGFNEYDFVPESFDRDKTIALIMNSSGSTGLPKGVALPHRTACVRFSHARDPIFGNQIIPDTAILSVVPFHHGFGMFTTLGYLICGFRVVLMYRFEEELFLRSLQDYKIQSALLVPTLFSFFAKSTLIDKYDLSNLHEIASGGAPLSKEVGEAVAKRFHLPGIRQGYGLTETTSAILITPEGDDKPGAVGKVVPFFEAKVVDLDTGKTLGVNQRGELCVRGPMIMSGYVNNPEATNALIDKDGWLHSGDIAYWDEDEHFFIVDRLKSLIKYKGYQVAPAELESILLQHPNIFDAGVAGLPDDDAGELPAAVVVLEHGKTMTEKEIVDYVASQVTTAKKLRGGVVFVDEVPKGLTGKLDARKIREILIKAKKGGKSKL
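Biochemical qHTS of compounds, final roughly 60 µM downward over six points, against 10 nM purified firefly luciferase using Km concentrations of substrates (10 uM D-luciferin, 10 uM ATP) in Tris acetate pH 7.5 buffer; luminescence output.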
NPC1 prom act = NPC1 promoter activation; Huh7 NPC1 promoter luciferase reporter, 24 h; Potency, µM (highest dose often 9.22 µM), for the others: at the highest dose activation, most hits filed as activators; hit rate 2.4% among 320,000; AID 485313; note: % of control where 0% means no effect; nearly all actives have a fitted effect of over 60% in size
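Cells: Huh7 expressing luciferase under the NPC1 promoter, 1500/well. Seeded 2 h, compound added, incubated 24 h at 37 °C. Luciferase reagent, 10 min ambient, then luminescence.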
Numbers without * were called inactive; ? = inconclusive; nt = no result given; [ ] = remark or other dose. Sampled rows, rich in hits. Any-hit rate of the full collection: about 7.4%. Calls come from the whole dose curve; as a rule, active = well fitted curve in the direction sought with a large enough effect; inconclusive = small, poorly fitted or top-dose-only effect, or another doubt; inactive = no such curve, though single readings can be large; an effect the other way counts as inactive or inconclusive. Potency is the fitted concentration of half-maximal effect.

SMILES	SMN2 splice enh	ELG1 genotox	Rab9 promoter act	FLuc counter	NPC1 prom act
Oc1ccc(-c2cn3ccccc3n2)cc1O	nt	13µM*	?	12µM*	27%
Cc1cccc(C(=O)Nc2nc(-c3ccc(Br)cc3)ns2)c1	nt	nt	nt	1%	nt
COCCn1c(C)cc(C(=O)COC(=O)c2ccc(NC(=O)CC#N)cc2)c1C	11µM*	?	2.2µM*	11µM*	2.8µM*
O=C(O)c1cc(N/N=C/c2ccc3c(c2)OCCO3)ccc1Cl	0.32µM*	0.29µM*	?	1.1µM*	?
Cc1ccc(C(=O)Nc2ccc(N3CCOCC3)nc2)cc1	-19%	8%	19%	-17%	19%
NC(=O)c1cc(-c2ccccc2)nc2ccc(Br)cc12	nt	6%	2%	5%	2%
C=CCn1c(NC(=O)c2ccccc2)nc2ccccc21	nt	13%	?	24µM*	?
Cc1ccc(S(=O)(=O)N(C)C)cc1NC(=O)COC(=O)CCC1CCCC1	nt	5%	-3%	-7%	3%
COc1cccc(N2CCN(C(=O)c3cc4c(s3)-c3c(C)cccc3OC4)CC2)c1	-3%	nt	nt	-1%	nt
CCn1c2ccccc2c2cc(NC(=O)COC(=O)c3ccc(NC(=O)CC#N)cc3)ccc21	nt	23µM*	-1%	14%	-2%
Cc1ccc(Nc2nc(N3CCN(C)CC3)nc(N)c2[N+](=O)[O-])cc1C	-19%	6%	1%	1%	0%
O=C(Nc1ccc(F)c(Cl)c1)c1cc(S(=O)(=O)N2CCc3ccccc3C2)ccc1F	nt	nt	nt	-2%	nt
CC(C)(C)OC(=O)C[C@H]1C/C=C\C[C@H](CC(=O)N(CCO)Cc2ccccc2)C(=O)N2CCC[C@H]2COC1=O	nt	-2%	nt	nt	nt
O=C(Nc1ccccc1)C1=C[C@H](c2ccc3c(c2)OCO3)C[C@H](OCCCCO)O1	nt	17%	30%	15µM*	11%
Cc1cc(C(=O)N/N=C/C(Cl)=C/c2ccccc2)c(C)o1	nt	1%	24%	9.5µM*	20%
COc1ccc(CCNC(=O)c2ccc3c(c2)N=C(C)c2ccccc2S3)cc1OC	-18%	nt	nt	-3%	nt
COc1ccc(Nc2cc(C(=O)NCc3cccnc3)c3ccccc3n2)c(OC)c1	-8%	-6%	-9%	11µM*	1%
CCCn1c(C)nc2c(Nc3ccccc3)nc(C)nc21	-4%	nt	nt	nt	nt
Cc1ccc(C(=O)N/N=C\c2cccnc2)s1	nt	?	?	6.7µM*	24%
COc1ccc(-c2nn(-c3ccccc3)cc2/C=N/Nc2ccccn2)cc1	-10%	?	-1%	2%	-8%
CN(C)c1oc(-c2ccc(COc3ccccc3)o2)nc1C#N	nt	nt	nt	-15%	nt
COc1ccc(-c2cc(C(=O)N3CCN(c4ccccc4)CC3)no2)cc1	?	?	?	6.7µM*	2.8µM*
Cc1ccc(C(=O)N(C)c2nnc(-c3ccncc3)s2)cc1	30%	13%	?	17µM*	?
O=C(Nc1nc(-c2ccco2)c(-c2ccco2)s1)c1cnccn1	nt	-6%	-1%	-4%	-11%
Cc1nn(-c2ccccc2)c(C)c1/C=N/NC(=O)c1cc(-c2cccc3ccccc23)n[nH]1	4%	-8%	-1%	11µM*	-2%
SMILES	SMN2 splice enh	ELG1 genotox	Rab9 promoter act	FLuc counter	NPC1 prom act
Cc1ccccc1NC(=O)c1nc2nccc(C)n2n1	14µM*	?	3.5µM*	?	?
O=C(COC(=O)c1ccc2ccccc2n1)c1ccccc1	-20%	-17%	-3%	6.7µM*	-2%
Cc1ccc2nc(NC(=O)[C@H](C)N3C(=O)C4CC=CCC4C3=O)sc2c1 (some centres not stated)	21%	5%	-21%	17µM*	-14%
O=C1C(Cl)=C(NCCN2CCOCC2)C(=O)c2ncccc21	-94%	nt	nt	nt	nt
CC(=O)Nc1cccc(NC(=O)CCN2C(=O)c3ccccc3S2(=O)=O)c1	nt	-10%	1%	-1%	4%
Cn1nccc1C(=O)NC1CC(C)(C)Cc2c1cnn2-c1ccc(F)cc1 (configuration not stated)	nt	-4%	-7%	4%	-6%
O=C(NCCc1ccc(Cl)cc1)c1ccc(CSCc2ccccc2Cl)o1	nt	nt	nt	-18%	nt
CCC(C)(C)NC(=O)C(c1ccc(C)o1)N(Cc1ccc2c(c1)OCO2)C(=O)c1snc(C(N)=O)c1N (configuration not stated)	nt	0%	0%	2%	-3%
COC(=O)c1ccccc1NC(=O)COc1ccc2c(c1)OCO2	nt	4%	?	-12%	16%
COc1ccc(C)c2sc(=NC(=O)c3ccc(C(C)=O)cc3)n(C)c12	nt	?	0.5µM*	0.67µM*	0.56µM*
O=c1ccc2cc3ccoc3cc2o1	nt	6%	3%	-1%	0%
COc1ccc(C(=O)N=c2sc3ccccc3n2C)cc1	2.5µM*	?	2.5µM*	1.7µM*	3.2µM*
O=C(Nc1cccc(-c2cc3ccccc3oc2=O)c1)c1ccc(Br)o1	25%	-2%	-3%	-16%	0%
Cc1ccc(NC(=O)C2CCCN2S(=O)(=O)c2ccc3c(c2)CCCC(=O)N3)cc1C (configuration not stated)	nt	nt	nt	-8%	nt
O=C(CSc1nnc2ccc3ccccc3n12)Nc1ccccc1Cl	nt	nt	nt	17µM*	nt
CCn1c2ccccc2c2cc(/C(C)=N/O)ccc21	-25%	1%	-4%	-21%	-4%
Cc1sc(=NC(=O)c2ccco2)n(C)c1-c1ccc(Cl)cc1	24%	11%	2.8µM*	5.4µM*	2.5µM*
Cc1csc(CNC(=O)C2CCC(=O)N(CCCc3ccccc3)C2)n1 (configuration not stated)	nt	2%	-1%	-1%	-7%
O=C(Nc1cccc(-c2nc3ccccc3s2)c1)c1cc(=O)c2ccccc2o1	1%	13%	-1%	-4%	0%
CN(Cc1nccn1C)C(=O)c1ccc2nc(Cc3ccccc3F)oc2c1	nt	?	?	13µM*	15%
CCC(C(=O)Nc1ccc(C(=O)Nc2ccccc2C(=O)O)cc1)c1ccccc1 (configuration not stated)	nt	-15%	3%	?	-1%
CCOC(=O)N/N=C\C=C\c1ccc2c(c1)OCO2	-8%[1.84 µM]	?	3.2µM*	13µM*	?
CC1CCC(Nc2nc3c(-c4cccc(C(F)(F)F)c4)nnn3c3ccccc23)CC1 (configuration not stated)	-38%	nt	nt	2%	nt
O=C(c1cc2cc([N+](=O)[O-])ccc2oc1=O)N1CCN(c2ncccn2)CC1	-4%	0%	-7%	3%	0%
COc1ccc(-c2cc(C(=O)OCC(=O)c3c(N)n(C)c(=O)n(C)c3=O)c3ccccc3n2)cc1	-5%	2%	14%	7.6µM*	-1%
CCCCNC(=O)Nc1nc2ccc(CC)cc2s1	?	?	?	6.7µM*	?
O=C(O)Cc1ccc(NC(=O)Nc2cccc(Cl)c2)cc1	nt	3%	3%	17µM*	-3%

Screens deposited in PubChem BioAssay by National Center for Advancing Translational Sciences (NCATS).
